# CF NFkB block: inhibitors of PAF-induced NF-kB signaling, primary screen, cell-based, GFP fluorescence, uHTS; KKLEB NF-kB-GFP reporter, GFP fluorescence overnight; inhibition, % at 5 µM; actives 0.86% (n = 360,000); AID 588850, 2011;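 active = at least 50% inhibition at 5 µM, scaled per plate between neutral and stimulator controls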;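 note: PAF is a Pseudomonas aeruginosa culture filtrate used as stimulus; plate controls were PAF-stimulated DMSO wells for no effect and unstimulated DMSO wells for full effect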
# HIF-2a inh: HIF-2a reporter inhibitors, primary screen, luminescence, 786-0 RCC cells; 786-0 RCC cells HIF-2a reporter, luciferase luminescence, overnight; actives 0.72% (n = 360,000); inhibition, % at 18.8 µM;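 active = inhibition of the luminescence signal of 40% or more relative to plate controls, in a single-dose primary screen at 18.75 µM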
# Peg3 promoter: Peg3 promoter-driven luciferase inhibitors, primary screen, cell-based, HeLa, luciferase luminescence. HeLa PEG-Prom luciferase reporter, overnight. inhibition, % at 20 µM. actives 1.7% (n = 360,000). AID 588405, 2011;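 active = inhibition of at least 50% at 20 µM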
# KKLEB cytotox: cytotoxicity in KKLEB CF airway cells, primary screen, cytotoxicity control for CF NF-kB inhibitor project, cell-based, uHTS, fluorescence assay plates | KKLEB CF airway cells viability, ATPlite luminescence, overnight; active compounds read low; cells stimulated with P. aeruginosa culture filtrate | activity change (cytotoxicity), % at 5 µM | actives 0.36% (n = 360,000);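 active = corrected activity change at or below -50% at 5 µM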
# LMP1 NFkB inh: EBV LMP1-driven NF-kappaB luciferase reporter inhibitors, primary screen, cell-based, luminescence, single point; inhibition, % at 12.5 µM; LMP1-induced NF-kappaB luciferase reporter cells; AID 504558, 2011; actives 0.69% (n = 350,000); in the data active = inhibition above about 41%;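 note: 0% = neutral control wells and 100% = reference inhibitor control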
# TRPM1 prom inh: inhibitors of MITF-dependent TRPM1 promoter reporter, primary screen, cell-based, SK-MEL-5, single point, luciferase; SK-MEL-5 TRPM1 promoter luciferase, 24 h; inhibition, % at 12.5 µM; actives 0.83% (n = 330,000);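 active = mean inhibition across replicates of 60% or more, whatever share of single replicates reaches that level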
# Mdm2 MdmX conf: retested Mdm2-MdmX interaction blockers, confirmation, cell-based, luminescence, single concentration, set 2. inhibition, % at 8 µM. shares compounds with HIF-2a inh. SaOS-2 split-luciferase Mdm2/MdmX complementation. actives 99% (n = 740);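 active = mean inhibition of the luminescence signal across two replicates at or above 26 percent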
# Target sequence (O15151 whole entry, looked up): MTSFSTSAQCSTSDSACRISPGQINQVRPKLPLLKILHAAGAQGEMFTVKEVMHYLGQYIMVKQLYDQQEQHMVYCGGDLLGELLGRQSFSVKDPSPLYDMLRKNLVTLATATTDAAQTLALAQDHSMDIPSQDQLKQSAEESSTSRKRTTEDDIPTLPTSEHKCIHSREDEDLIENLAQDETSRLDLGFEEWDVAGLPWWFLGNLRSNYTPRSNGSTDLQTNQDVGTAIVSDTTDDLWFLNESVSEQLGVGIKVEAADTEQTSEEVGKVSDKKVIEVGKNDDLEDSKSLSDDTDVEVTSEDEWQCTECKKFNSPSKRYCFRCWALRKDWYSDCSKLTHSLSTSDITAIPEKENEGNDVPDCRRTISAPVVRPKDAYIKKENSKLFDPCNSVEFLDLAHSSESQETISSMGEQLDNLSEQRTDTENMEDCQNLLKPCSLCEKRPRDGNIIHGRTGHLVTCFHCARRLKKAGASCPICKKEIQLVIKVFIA
# Target sequence (Q00987 whole entry, looked up): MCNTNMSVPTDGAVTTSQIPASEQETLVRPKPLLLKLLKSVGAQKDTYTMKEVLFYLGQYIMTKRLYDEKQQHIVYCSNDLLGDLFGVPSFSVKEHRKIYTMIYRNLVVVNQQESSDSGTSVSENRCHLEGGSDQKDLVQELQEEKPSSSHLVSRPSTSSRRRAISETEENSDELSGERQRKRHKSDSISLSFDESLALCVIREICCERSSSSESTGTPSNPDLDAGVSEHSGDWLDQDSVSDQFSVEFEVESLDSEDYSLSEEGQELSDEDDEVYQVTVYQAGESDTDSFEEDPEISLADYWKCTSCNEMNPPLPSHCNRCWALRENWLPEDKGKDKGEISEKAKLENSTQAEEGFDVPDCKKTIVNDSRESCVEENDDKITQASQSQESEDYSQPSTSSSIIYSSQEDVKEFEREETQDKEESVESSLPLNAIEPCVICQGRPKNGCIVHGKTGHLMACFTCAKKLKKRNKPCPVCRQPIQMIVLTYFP
# HIF-2a conf: HIF-2a reporter inhibitor retest, confirmation, luminescence, 786-0 RCC cells; shares compounds with HIF-2a inh; HIF-2a luciferase reporter luminescence, overnight; inhibition, % at 18.8 µM; actives 56% (n = 1,800);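 active = mean inhibition across four replicates of at least 40 percent at the single tested concentration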
# HIF-1a cs: HIF-1a luciferase reporter signal reduction – MiaPaCa-2 cells, single concentration, counter-screen for HIF-2a inhibitor project, confirmation; shares compounds with HIF-2a inh; MiaPaCa-2 HIF-1a luciferase reporter, desferoxamine, overnight; inhibition, % at 18.8 µM; actives 72% (n = 1,800); AID 651589, 2012;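 active = mean inhibition of the reporter signal across four replicates at the single tested dose of 50% or more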
# * hit, by the source's call; nt = no result shown. This is a sample that favours compounds with a hit; in the whole collection about 3% have one here.
SMILES,CF NFkB block,HIF-2a inh,Peg3 promoter,KKLEB cytotox,LMP1 NFkB inh,TRPM1 prom inh,HIF-2a conf,HIF-1a cs,others
CCOC(=O)[C@]12Cc3c(cc(OC)c(OC)c3OC)[C@H]1N(C1CCCCC1)C(=O)c1ccccc12,nt,76*,nt,nt,nt,nt,90*,105*,
CCCCCN1C(=O)c2cc(OC)ccc2[C@@]2(C(=O)OCC)Cc3cc(OC)ccc3[C@@H]12,nt,81*,nt,nt,nt,nt,92*,106*,
CCCCn1nnnc1C(c1ccccc1)N1CCC2(CC1)C(=O)NCN2c1ccccc1 (stereo not given),-1,15,13,-5,nt,nt,nt,nt,
O=[N+]([O-])c1ccc(-c2ccccc2)c([As](=O)(O)O)c1,6,6,-1,6,-6,-7,nt,nt,
CC(N)C(=O)NC1C2C(=C(O)CC(O)C2O)C(=O)OC1(C)C(Cl)Cl (stereo not given),87*,45*,96*,-31,85*,66*,57*,104*,
NNCc1ccccc1,-35,-166,-72,5,-1,-29,nt,nt,
CNc1ccc2oc(C[C@H]3O[C@@]4(CC[C@H]3C)O[C@H]([C@H](C)C(=O)c3ccc[nH]3)[C@H](C)C[C@H]4C)nc2c1C(=O)O,36,87*,91*,-55*,70*,102*,nt,nt,Mdm2 MdmX conf=102*
CC[C@H](C)[C@@H]1NC(=O)CNC(=O)c2csc(n2)[C@H](C(C)(C)O)OC(=O)C(C)(C)[C@H](CCCC(C)(Cl)Cl)OC(=O)c2csc1n2,83*,42*,65*,-91*,nt,nt,44*,88*,
O=C(/C=C/c1ccccc1)N1Cc2ccccc2-n2nncc2C1,-16,3,13,-6,-2,nt,nt,nt,
CCOC(=O)[C@]12Cc3ccc(C)cc3[C@H]1N(C1CCCCC1)C(=O)c1cc(OC)ccc12,nt,95*,nt,nt,nt,nt,99*,106*,
CS(=O)(=O)c1ccc(C2=C(CNC(=O)c3ccncc3)[C@H]3CC[C@@H](C2)N3CCOc2ccccc2)cc1,5,-5,-4,-4,2,nt,nt,nt,
CC(=O)Nc1ccc(S(=O)(=O)N2Cc3ccccc3-n3nncc3C2)cc1,1,7,-9,1,5,nt,nt,nt,
CC1CN1c1cc2c(c3c1ccn3C)C1CCC2C1 (stereo not given),-6,9,-11,0,nt,nt,nt,nt,
C[C@H]1[C@@H](OS(=O)(=O)O)C[C@@H]2C[C@H]([C@@H](O)c3cc(=O)[nH]c(=O)[nH]3)NC3=NC[C@H]1N32,76*,54*,97*,-10,72*,74*,23,105*,
Cc1cc(N(CCCl)CCCl)ccc1C=NNC(=O)Cc1cc(=O)oc2cc(O)ccc12,0,-9,31,0,35,0,nt,nt,
CCOC(=O)[C@]12Cc3cc(C)ccc3[C@H]1N(C1CCCCC1)C(=O)c1ccccc12,nt,88*,nt,nt,nt,nt,97*,106*,
CC1CCC(C(C)C)C(OC(=O)Cn2c(COc3ccccc3)[n+](C)c3ccccc32)C1 (stereo not given),74*,-10,95*,-72*,-4,97*,nt,nt,Mdm2 MdmX conf=102*

# Screens (PubChem BioAssay)
